# Compound activity: PubChem BioAssay, National Center for Advancing Translational Sciences (NCATS)
# VACV mCherry inh = inhibitors of vaccinia virus infection (mCherry reporter signal); Vaccinia virus mCherry reporter infection, fluorescence; Potency, µM (titrated, usually from 36.5 µM), hits mostly inhibitors; hit rate 0.63% among 310,000; AID 720579; calls by dose curve; tested in A549 cells; also: nearly all actives have a fitted effect of over 35% in size
# FMDV antiviral = antivirals against foot and mouth disease virus | FMDV antiviral cell-based qHTS | AID 1159524 | Potency, µM (series often up to 57.9 µM), hits mostly inhibitors | hit rate 1.2% among 410,000; calls by dose curve; tested in HEK293T cells; also: read-out not given here; nearly all actives have a fitted effect of over 45% in size
# HCMV antiviral = blocks human cytomegalovirus replication | activity change, negative = inhibition, % at 57.5 µM | HFF cells, HCMV-luciferase reporter, 72 h; active compounds read low | hit rate 4.5% among 410,000; in the data active = activity change below about -60%; inconclusive = no clear call, values can overlap the other calls; inactive = above about -39%
#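 Two-dose cell screen: HFF monolayers treated with compounds and infected with luciferase-expressing HCMV at 1 PFU/cell, 72 h at 37C, then lysed for luciferase measurement.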
# LASV entry inh = inhibitors of Lassa virus binding or cell entry | Lassa virus pseudotype entry inhibition, cell reporter | Potency, µM (doses to about 37.9 µM), most hits filed as inhibitors | hit rate 1.2% among 300,000; calls by dose curve; tested in HEK293 cells; also: nearly all actives have a fitted effect of over 50% in size
# VACV Venus inh = inhibitors of vaccinia virus (Venus reporter). Vaccinia virus Venus reporter expression, fluorescence. Potency, µM (highest dose often 36.5 µM), usual class: inhibitors. hit rate 0.46% among 330,000; calls by dose curve; tested in A549 cells; also: nearly all actives have a fitted effect of over 30% in size
# MARV entry inh = blocks Marburg virus binding to or entry into cells; hit rate 1.8% among 300,000; Potency, µM (highest dose often 37.8 µM), hits mostly inhibitors; Marburg virus pseudotyped entry inhibition, cell reporter; AID 540276; calls by dose curve; tested in HEK293 cells
# A number is an active result; - = inactive; ? = inconclusive; . = no result shown; [ ] = remark or other dose. A selection: hits, their analogues and other compounds. The true share with any hit is near 6.5%.
SMILES,VACV mCherry inh,FMDV antiviral,HCMV antiviral,LASV entry inh,VACV Venus inh,MARV entry inh
CN(c1ccc(OCC(=O)Nc2ccc3[nH]c(=O)[nH]c3c2)cc1)S(=O)(=O)c1ccc(Cl)cc1,.,-,-,23.1µM,.,?
CSc1ccc(CNC(=O)C(C)n2nc(C)c3c(C)n(-c4ccccc4)nc3c2=O)cc1 (stereo not given),-,-,-61.8,?,-,?
O=C(NCCc1c[nH]c2ccccc12)c1cccc(S(=O)(=O)Nc2ccccc2Cl)c1,?,-,-100,-,-,-
COc1ccc(Nc2cc(C(=O)NCCCN(C)Cc3ccccc3)c3ccccc3n2)c(OC)c1,-,-,-,?,-,.
Cc1ccc(NC(=O)CSc2nnc(CCNC(=O)OC(C)(C)C)o2)c(C)c1,.,-,-,-,.,-
CCc1ccc2[nH]c(=O)c(CN(CCCN3CCOCC3)C(=O)Nc3cccc(Cl)c3)cc2c1,.,?,-,?,?,18µM
OC(COCC1CC=CCC1)Cn1cnc2ccccc21 (stereo not given),.,?,-,-,.,?
CC1(C(=O)NS(=O)(=O)c2ccc(Cl)s2)CCN1C(=O)C1CCCCC1 (stereo not given),-,-,-,.,-,.
CC1=C(C(=O)Nc2ccccc2Cl)C(c2cccc(O)c2)n2ncnc2N1 (stereo not given),-,-,-,-,-,.
CC1(C(=O)Nc2cnc3ccccc3c2)CCN1C(=O)CC(c1ccccc1)c1ccccc1 (stereo not given),-,?,-,.,-,.
C=CC[C@@H](CC(=O)N(CCO)Cc1ccccc1)C(=O)N[C@H](COC(=O)[C@H](CC=C)CC(=O)OC(C)(C)C)Cc1c[nH]c2ccccc12,?,-,-,.,-,.
CC(=O)Nc1cc(C(=O)N2CC3(C)CC2CC(C)(C)C3)cc2ncn(CCc3ccccn3)c12 (stereo not given),-,-,.,.,-,.
COc1cc(OC)cc(-c2cc3nc(C)c(CCC(=O)NCc4ccccc4)c(C)n3n2)c1,?,5.6µM,-69,8.9µM,-,11µM
O=S(=O)(NCCc1csc2nc(-c3ccccc3)nn12)c1cccs1,-,-,-,-,-,.
C/C(=N\NC(=O)c1ccc(O)cc1)c1ccc2c(c1)Nc1ccccc1S2,-,-,-,-,?,?
O=C(C[n+]1cccc2cc(Cl)ccc21)c1ccc2ccccc2c1,?,.,.,.,-,.
COC(=O)[C@@]1(Cc2ccccc2)[C@@H]2C(=CC(=O)[C@H]2CC(=O)C(=O)N(C)C)CN1C(=O)c1ccccc1,?,14.1µM,.,?,?,20.6µM
CN(C)CCNc1ncnc2c1ncn2[C@H]1CN(Cc2ccc(-c3ccccc3)cc2)C[C@@H](CO)O1,-,?,-,.,?,.
Cc1ccccc1OCC(=O)N/N=C/C=C/c1ccccc1,.,-,-,-,.,-
CCCC[C@]12Cc3cc(OC)c(OC)cc3[C@H](O1)C1=C(CC3(CCCCC3)OC1=O)O2,.,.,.,.,.,-
COCC(=O)OC1CCn2c1nc1c2C(=O)C(C)=C(NC(C)=O)C1=O (stereo not given),?,10µM,-79,3.2µM,?,?
COC(=O)c1ccc(C)c(NS(=O)(=O)c2ccc(OC)cc2)c1,?,-,-91,?,?,?
CCn1c(/C=C/N(C(C)=O)c2ccccc2)[n+](CCCS(=O)(=O)[O-])c2cc(Cl)c(Cl)cc21,-,-,-,-,-,-
CC(C)c1nc(SCC(=O)N2CC(=O)Nc3ccccc32)c2ccccc2n1,?,16µM,-87,?,?,?
CSc1cccc(NC(=O)COc2ccccc2)c1,-,-,-80.0,-,-,-
SMILES,VACV mCherry inh,FMDV antiviral,HCMV antiviral,LASV entry inh,VACV Venus inh,MARV entry inh
NC(CSC(c1ccccc1)(c1ccccc1)c1ccccc1)C(=O)O (stereo not given),?,-,-,-,-,-
Cc1ccc(Nc2nc(NCc3ccccc3)nc3ccsc23)c(C)c1,?,?,-62,.,?,.
COc1ccc(N(C)S(=O)(=O)c2cccc(C(=O)NC3CCC(C)CC3)c2)cc1 (stereo not given),-,-,-61.9,?,-,?
COc1ccc(CCCC2=NC3C=CC=CC3=N2)cc1 (stereo not given),.,.,.,.,.,-
COc1cccc(N(C(=O)Cn2nnc(-c3ccc(C)cc3)n2)C(C(=O)NC(C)(C)C)c2c[nH]c3ccccc23)c1 (stereo not given),.,-,-66,?,.,?
CC(NC(=O)NNC(N)=S)(C(F)(F)F)C(F)(F)F,?,-,-,-,28µM,-
O=C(COC(=O)CNC(=O)C1CCCCC1)NC1CCCC1,-,.,.,.,-,.
CCOc1ccc(NC(=O)CCCc2cc(-c3ccc(OCC)cc3)on2)cc1,-,-,-,?,-,-
CC1(C(=O)Nc2cccc(Oc3ccccc3)c2)Cc2c(-c3ccc4c(c3)OCO4)ccnc2O1 (stereo not given),-,-,-67,.,-,.
Cc1cc(S(=O)(=O)N2CCN(Cc3noc(CCC(=O)N4CCCCC4)n3)CC2)ccc1F,-,-,-110,-,-,.
CNc1nc(NCCOc2ccccc2Cl)c2sccc2n1,-,?,-,.,?,.
CC(=O)[C@@]1(O)[C@H](C)CC2C3CC=C4CC(OP(=O)(O)O)CC[C@]4(C)C3CC[C@@]21C (stereo not given in full),.,-,-,.,.,-
COCCCn1c(SCC(=O)Nc2ccc(C)cc2)nc2ccccc2c1=O,-,-,-71.2,-,-,-
CCC(C)NC(=O)CSCc1nc(-c2ccc(C)cc2)oc1C (stereo not given),-,-,-,?,-,-
COc1ccccc1CN1C(=O)C(C)ON=C1c1ccccc1F (stereo not given),-,-,-80.4,.,-,.
OC1CCC(Nc2nccc3[nH]c(-c4cccc(C(F)(F)F)c4)nc23)CC1 (stereo not given),.,.,-,.,.,.
Cc1cc(N/N=C/c2cccc(Cl)c2)nc(NCc2ccccc2)n1,?,-,-,?,?,18.4µM
CCCC(=O)OCCNc1cc(SCc2ccco2)c2nonc2c1[N+](=O)[O-],10µM,-,-,?,?,?
C#CCCCO/N=C1/C[C@@H](O)[C@@H](O)[C@@H]2[C@@H]3C(=O)N(C(C)(C)C)C(=O)[C@H]3CC[C@H]12,.,.,.,.,.,-
c1ccc(N(c2ccccc2)c2nc(N3CCCC3)nc(-n3ccnc3)n2)cc1,.,?,-66.3,1.64µM,.,?
C[C@@H]1CN([C@H](C)CO)C(=O)CCCn2nncc2CO[C@H]1CN(C)S(=O)(=O)c1cccc(C#N)c1,?,-,-,.,5µM,.
Cc1ccc(C2C3=C(CC(C)(C)CC3=O)NC3=C2C(=O)c2ccccc23)cc1 (stereo not given),-,-,-65,?,?,?
CCc1ccc(NC(=O)CSc2nc3ccccc3c(=O)n2CCCN2CCC(C)CC2)cc1,?,?,-107.6,?,?,?
CCC(C)N(C(=O)COC(=O)CN=C1NS(=O)(=O)c2ccccc21)C1CCS(=O)(=O)C1 (stereo not given),.,-,-,.,.,.
O=C(OCc1nnc(-c2ccc([N+](=O)[O-])cc2)o1)c1ccc(F)c(S(=O)(=O)N2CCOCC2)c1,-,-,-67,-,-,-
C=CCOC(=O)C(C(C)=O)[C@@H](NC(=O)OC)c1ccc2ccccc2c1 (stereo not given in full),.,.,.,.,.,-
CC(C)[C@H]1COCCS(=O)(=O)N1Cc1ccccc1F,?,-,-,.,1µM,.
CNc1ccc(Br)cc(C(=O)/C=C/c2cccc(OC)c2OC)c1=O,.,-,-92,-,.,-
O=[N+]([O-])c1cccc(COc2ccccc2CN2CCCC2)c1,-,-,-,.,-,.
